Measured values taken from PubChem BioAssay AID1159580 (chemical genetic matrix, 2015).
In all, about 5,500 compounds went through this assay and about 2,000 (36%) were called active. Another 18% or so got no clear call; they are omitted. Rule as the data show it: active = normalized growth mostly below about 0.91 (no sharp cut-off); inconclusive = no clear call, values can overlap the other calls; inactive = mostly above about 0.92. The list shows a part of the results.

Test: chemical genetic growth profiling, strain panel (AID 1159580);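 also: tested at 20 µM; growth read once vehicle control cultures reached saturation at 30 °C; 1 = growth at the plate median or of vehicle wells; lower values mean less growth of the strain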
Conditions: growth OD

Measured: normalized growth

CO[C@@]1(NC(=O)C(C(=O)O)c2ccc(O)cc2)C(=O)N2C(C(=O)O)=C(CSc3nnnn3C)CO[C@@H]21 (some centres not stated)
inactive: S. cerevisiae deletion strains, locus YJR075W, strain HOC1, hits give low values 1.02 | S. cerevisiae deletion strains, locus YKL009W, strain mrt4, hits give low values 1 | S. cerevisiae deletion strains, locus YKL068W, hits give low values 1.01 | S. cerevisiae deletion strains, locus YKL085W, strain MDH1 (second series), hits give low values 1.01 | S. cerevisiae deletion strains, locus YKL085W, strain MDH1, hits give low values 1.01 | S. cerevisiae deletion strains, locus YKL160W, strain elf1, hits give low values 0.962 | S. cerevisiae deletion strains, locus YKL190W, strain CNB1, hits give low values 1.02 | S. cerevisiae deletion strains, locus YKR001C, strain vps1, hits give low values 1.02 | S. cerevisiae deletion strains, locus YKR026C, strain gcn3, hits give low values 0.998 | S. cerevisiae deletion strains, locus YKR091W, strain srl3, hits give low values 0.976 | S. cerevisiae deletion strains, locus YLL001W, strain dnm1, hits give low values 0.922 | S. cerevisiae deletion strains, locus YLL026W, hits give low values 0.986 | S. cerevisiae deletion strains, locus YLL041C, strain sdh2, hits give low values 0.988 | S. cerevisiae deletion strains, locus YLR027C, strain aat2, hits give low values 1 | S. cerevisiae deletion strains, locus YLR039C, strain RIC1, hits give low values 1.02 | S. cerevisiae deletion strains, locus YLR058C, strain SHM2, hits give low values 1.01 | S. cerevisiae deletion strains, locus YLR102C, strain apc9, hits give low values 1.02 | S. cerevisiae deletion strains, locus YLR113W, strain HOG1, hits give low values 0.995 | S. cerevisiae deletion strains, locus YLR221C, strain rsa3, hits give low values 0.945 | S. cerevisiae deletion strains, locus YLR258W, strain gsy2, hits give low values 0.984 | S. cerevisiae deletion strains, locus YLR262C, strain YPT6 (second series), hits give low values 0.946 | S. cerevisiae deletion strains, locus YLR262C, strain YPT6, hits give low values 0.999 | S. cerevisiae deletion strains, locus YLR268W, strain sec22, hits give low values 1.04 | S. cerevisiae deletion strains, locus YLR320W, strain mms22, hits give low values 0.967 | S. cerevisiae deletion strains, locus YLR330W, strain CHS5, hits give low values 1.01 | S. cerevisiae deletion strains, locus YLR342W, strain FKS1 (second series), hits give low values 0.996 | S. cerevisiae deletion strains, locus YLR342W, strain FKS1, hits give low values 0.99 | S. cerevisiae deletion strains, locus YLR357W, strain rsc2, hits give low values 0.945 | S. cerevisiae deletion strains, locus YLR370C, strain arc18, hits give low values 0.978 | S. cerevisiae deletion strains, locus YLR371W, strain rom2, hits give low values 1.03 | S. cerevisiae deletion strains, locus YLR384C, strain iki3, hits give low values 0.982 | S. cerevisiae deletion strains, locus YLR418C, strain cdc73, hits give low values 1.02 | S. cerevisiae deletion strains, locus YML016C, strain PPZ1, hits give low values 1 | S. cerevisiae deletion strains, locus YML032C, strain rad52, hits give low values 1.03 | S. cerevisiae deletion strains, locus YML120C, strain ndi1, hits give low values 0.951 | S. cerevisiae deletion strains, locus YML124C, strain tub3, hits give low values 1.01 | S. cerevisiae deletion strains, locus YMR058W, strain fet3, hits give low values 0.975 | S. cerevisiae deletion strains, locus YMR078C, strain ctf18, hits give low values 1.02 | S. cerevisiae deletion strains, locus YMR125W, strain sto1, hits give low values 0.953 | S. cerevisiae deletion strains, locus YMR129W, hits give low values 0.994 | S. cerevisiae deletion strains, locus YMR205C, strain PFK2, hits give low values 0.946 | S. cerevisiae deletion strains, locus YMR223W, strain ubp8, hits give low values 0.985 | S. cerevisiae deletion strains, locus YMR231W, strain pep5, hits give low values 0.991 | S. cerevisiae deletion strains, locus YMR263W, strain SAP30, hits give low values 1.02 | S. cerevisiae deletion strains, locus YMR307W, strain GAS1, hits give low values 0.971 | S. cerevisiae deletion strains, locus YNL067W, strain RPL9B, hits give low values 1.02 | S. cerevisiae deletion strains, locus YNL071W, strain lat1, hits give low values 0.989 | S. cerevisiae deletion strains, locus YNL128W, strain TEP1, hits give low values 1.01 | S. cerevisiae deletion strains, locus YNL153C, strain GIM3, hits give low values 1.01 | S. cerevisiae deletion strains, locus YNL183C, strain NPR1, hits give low values 0.949 | S. cerevisiae deletion strains, locus YNL209W, strain ssb2, hits give low values 0.978 | S. cerevisiae deletion strains, locus YNL233W, strain BNI4, hits give low values 1.01 | S. cerevisiae deletion strains, locus YNL248C, strain rpa49, hits give low values 1 | S. cerevisiae deletion strains, locus YNL250W, strain rad50, hits give low values 1.02 | S. cerevisiae deletion strains, locus YNL271C, strain bni1, hits give low values 1.01 | S. cerevisiae deletion strains, locus YNL298W, strain CLA4, hits give low values 1.02 | S. cerevisiae deletion strains, locus YNL307C, strain MCK1, hits give low values 1.01 | S. cerevisiae deletion strains, locus YNL322C, strain KRE1 (second series), hits give low values 0.971 | S. cerevisiae deletion strains, locus YNL322C, strain KRE1, hits give low values 1.01 | S. cerevisiae deletion strains, locus YNR049C, strain mso1, hits give low values 0.972 | S. cerevisiae deletion strains, locus YNR052C, strain pop2, hits give low values 1.02 | S. cerevisiae deletion strains, locus YOL006C, strain TOP1, hits give low values 1.06 | S. cerevisiae deletion strains, locus YOL012C, strain htz1 0.996 | S. cerevisiae deletion strains, locus YOL147C, strain pex11, hits give low values 1.01 | S. cerevisiae deletion strains, locus YOR001W, strain rrp6, hits give low values 1.01 | S. cerevisiae deletion strains, locus YOR061W, strain CKA2, hits give low values 1 | S. cerevisiae deletion strains, locus YOR069W, strain VPS5, hits give low values 1.01 | S. cerevisiae deletion strains, locus YOR070C, strain gyp1, hits give low values 0.992 | S. cerevisiae deletion strains, locus YOR080W, strain dia2, hits give low values 0.987 | S. cerevisiae deletion strains, locus YOR083W, strain WHI5, hits give low values 0.961 | S. cerevisiae deletion strains, locus YOR106W, strain vam3, hits give low values 0.973 | S. cerevisiae deletion strains, locus YOR136W, strain idh2, hits give low values 1.02 | S. cerevisiae deletion strains, locus YOR144C, strain elg1, hits give low values 1.02 | S. cerevisiae deletion strains, locus YOR184W, strain ser1, hits give low values 1.02 | S. cerevisiae deletion strains, locus YOR231W, strain MKK1, hits give low values 1 | S. cerevisiae deletion strains, locus YOR265W, strain rbl2, hits give low values 0.998 | S. cerevisiae deletion strains, locus YOR270C, strain vph1, hits give low values 0.967 | S. cerevisiae deletion strains, locus YOR290C, strain snf2, hits give low values 0.917 | S. cerevisiae deletion strains, locus YOR316C, strain cot1, hits give low values 1.02 | S. cerevisiae deletion strains, locus YPL051W, strain arl3, hits give low values 0.983 | S. cerevisiae deletion strains, locus YPL055C, strain LGE1, hits give low values 1.02 | S. cerevisiae deletion strains, locus YPL078C, strain atp4, hits give low values 0.97 | S. cerevisiae deletion strains, locus YPL106C, strain sse1, hits give low values 0.94 | S. cerevisiae deletion strains, locus YPL240C, strain hsp82, hits give low values 0.981 | S. cerevisiae deletion strains, locus YPL241C, strain CIN2, hits give low values 1 | S. cerevisiae deletion strains, locus YPL256C, strain CLN2, hits give low values 0.961 | S. cerevisiae deletion strains, locus YPR119W, strain clb2, hits give low values 1.02 | S. cerevisiae deletion strains, locus YPR141C, strain kar3, hits give low values 1.02 | S. cerevisiae deletion strains, locus YPR163C, strain tif3, hits give low values 1.02 | S. cerevisiae deletion strains, locus YPR167C, strain met16, hits give low values 1.02 | S. cerevisiae deletion strains, strain wtn01, hits give low values 1.02 | S. cerevisiae strains, strain wild type, hits give low values 1.01
